WT yeast gro inh: growth inhibition of WT yeast, mitochondrial fusion screen. mitochondrial fusion phenotypic screen, WT strain. inhibition, % at 10 µM. 190,000 compounds, 2.1% hits. AID 1362; in the data active = inhibition above about 58%; tested in S. cerevisiae
PERK inh: human PERK inhibition, primary cell-based screen; AID 1416; CHO PERK-DD fusion, SEAP luminescence translation reporter; 220,000 compounds, 0.17% hits; inhibition, % at 5.6 µM;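 active = inhibition above the mean inhibition of all tested compounds plus 3 SD, set separately per screening campaign, cut at about 2.9% in these data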;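 note: PERK kinase domain activated by AP20187 dimerizer at 100 nM; 0% = DMSO with dimerizer and 100% = rapamycin at 8.4 µM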
ROMK mod: modulators of human ROMK potassium channel. AID 1918. Tet-inducible ROMK, thallium flux fluorescence; actives lie on both sides. B-score at 10 µM. 130,000 compounds, 2% hits;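 active = signal ratio slope over the read window, or its plate-corrected B-score, at least 3 SD from the plate mean, either direction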;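 note: B-score of the F/F0 ratio slope over 7 to 12 s after thallium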
Target sequence (P48048 whole entry, looked up): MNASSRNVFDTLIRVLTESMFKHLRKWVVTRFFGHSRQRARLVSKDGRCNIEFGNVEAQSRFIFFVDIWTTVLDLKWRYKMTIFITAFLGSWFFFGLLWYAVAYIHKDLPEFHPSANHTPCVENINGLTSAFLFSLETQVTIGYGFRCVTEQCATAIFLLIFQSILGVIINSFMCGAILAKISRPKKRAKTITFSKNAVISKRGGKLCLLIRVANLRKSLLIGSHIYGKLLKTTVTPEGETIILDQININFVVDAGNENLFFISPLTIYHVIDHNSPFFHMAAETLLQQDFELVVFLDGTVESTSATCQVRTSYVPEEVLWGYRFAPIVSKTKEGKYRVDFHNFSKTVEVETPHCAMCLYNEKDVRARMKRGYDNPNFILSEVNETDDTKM
Arbovirus anti: antivirals against arbovirus infection; arbovirus infection cell-based antiviral screen; inhibition, % at 10 µM; 200,000 compounds, 0.37% hits; AID 1251; in the data active = inhibition above about 30%
* marks the source's active call; other numbers are inactive results; . = no result given. Shown are actives, neighbours in structure and some others; about 3.3% of the full set was active somewhere.

SMILES | WT yeast gro inh | PERK inh | ROMK mod | Arbovirus anti
COc1cccc(CNC(=O)c2ccc3nc[nH]c3c2)c1 | -10.8 | 0.3 | . | -6.0
CCc1ccc(C2=NN(c3ccc(S(N)(=O)=O)cc3)C(c3ccc(F)cc3)C2)cc1 (centres undefined) | 94.0* | 0.2 | . | -38.5
CCOC(=O)C1(C/C(C)=N/NC(N)=O)CC(C)OC1=O (centres undefined) | 6.5 | 0.8 | -0.283 | 6.6
O=C(Nc1ccc(Cl)cc1)N1CCC(c2nc(-c3ccccc3Cl)no2)CC1 | 64.5* | 0.4 | . | -30.2
CCN(CC)c1ccc(C(=O)O)cc1 | 15.8 | 0.0 | . | 8.3
Cc1ccc(C(C)(C)C)c(OCCCn2ccnc2)c1 | 66.2* | -0.7 | -2.04 | -2.8
COc1cc(NC(=O)c2ccc(C(C)(C)C)cc2)c(OC)cc1NC(=O)CN1CCCCC1 | 69.7* | 0.1 | 0.4 | -22.0
Cc1ccc(Sc2nc(-c3ccccc3)ccc2C#N)cc1 | 25.7 | 1.0 | 0.263 | -5.6
Cc1ccc(C2=NNC(=O)C(c3ccc(Cl)cc3)C2)cc1 (centres undefined) | 24.8 | -0.8 | -0.103 | 6.4
Cc1ccc(Nc2nc(COC(=O)COc3ccc(C=O)cc3)cs2)cc1 | 1.5 | 0.5 | . | -9.6
Cc1cc(N/N=C/c2ccccc2)nc(NCc2ccccc2)n1 | 61.8* | -0.3 | . | 16.0
CN(C)S(=O)(=O)c1ccc(NC(=S)NC(=O)c2ccc(Br)o2)cc1 | 8.1 | 0.0 | 2.43* | 1.5
Cc1oc(S(=O)(=O)N2CCCCC2)cc1NC(=O)Nc1ccc(Cl)cc1 | . | 0.3 | . | .
CCOC(=O)c1nn(-c2ccc(Br)cc2)cc1C(=O)c1cccc2ccccc12 | 15.4 | 1.6 | 0.0721 | -3.0
CCOC(=O)Cc1c(C)nc2c(-c3ccccc3)c(C)[nH]n2c1=O | 4.1 | 3.0* | . | -18.1
O=[N+]([O-])c1ccc(-c2c(O)c3ccccc3c3nc4ccccc4nc23)cc1 | 13.2 | 1.3 | 0.31 | 31.6*
CCC(c1nnnn1C(C)(C)CC)N(CCCN1CCOCC1)Cc1cc2cccc(C)c2[nH]c1=O (centres undefined) | 1.1 | -2.2 | -2.49 | 8.3
CC(C)(CO)NCc1ccccc1OCC(=O)Nc1ccccc1 | 56.3 | 0.8 | 0.000711 | -1.8
CC(=O)N1CCN(c2cc(N3CCCC3)c(F)cc2[N+](=O)[O-])CC1 | 12.4 | -1.1 | -0.309 | 9.3
NCC/C=C1/c2ccccc2CSc2ccccc21 | -13.7 | -1.4 | -5.18* | -35.9
COc1ccc(NC(=O)N2c3ccccc3CC2C)cc1OC (centres undefined) | 95.1* | -0.1 | . | 2.4
N/C(=N\NC(=O)c1ccccc1Cl)c1cc2ccccc2oc1=O | -2.7 | 1.1 | -0.0262 | 15.6
O=C1NN=C(c2ccc(Cl)cc2)CC1c1c[nH]c2ccccc12 (centres undefined) | 65.7* | 0.9 | -0.736 | 8.7
Cc1cccc(Nc2nc(N)c([N+](=O)[O-])c(N3CCCC(C)C3)n2)c1 (centres undefined) | 93.3* | -0.3 | . | -37.9
CC(=O)C1=NN(c2ccc(Cl)cc2)C(c2ccc3c(c2)OCO3)N(C(C)=O)N1C (centres undefined) | . | -0.3 | . | .
SMILES | WT yeast gro inh | PERK inh | ROMK mod | Arbovirus anti
Cc1ccc(Sc2ccc(CN3CCCCC3)cc2[N+](=O)[O-])cc1 | 61.2* | 0.3 | -0.32 | -12.5
C#CCN(C)CC/C=C1\c2ccccc2CSc2ccccc21 | 69.8* | 0.5 | 0.522 | -4.8
COc1cc(/C=C2\COC/C(=C\c3ccc(O)c(OC)c3)C2=O)ccc1O | . | -0.3 | . | .
C=CCNC(=S)NNC(=O)COc1ccc2cc(Br)ccc2c1 | 59.4* | 0.1 | -0.285 | -4.8
CN1C(=S)N(c2cccnc2)C(=O)/C1=C\c1ccc(C(C)(C)C)cc1 | 53.8 | 0.1 | -1.63 | -28.3
Cc1csc(NC(=O)CSc2nncc(=O)n2N)n1 | 10.6 | 0.3 | -0.00747 | 5.7
CCOc1cc(/C=N/NC(=O)COc2ccc(C)cc2)ccc1OC(=O)c1cccs1 | 6.7 | 0.5 | . | 1.7
Cc1cc(NC(=O)COC(=O)c2n[nH]c3ccccc23)no1 | -1.2 | 0.6 | . | -5.2
Cc1cc(C)c(NC2=NCC(=O)N2C2CCCCC2)c(C)c1 | 68.3* | 0.1 | -0.536 | -4.8
Cc1ccc(Nc2nc(N)c([N+](=O)[O-])c(N3CCOCC3)n2)cc1C | -0.6 | 0.4 | . | 51.2*
Cn1c(=O)c2[nH]c(-c3ccccc3)c(O)c2n(C)c1=O | -4.6 | -0.1 | . | -10.3
COCC(C)NC(=O)CSc1nnc(-c2cccc(S(=O)(=O)N3CCCCC3)c2)o1 (centres undefined) | 14.3 | 0.1 | 0.0642 | 19.6
Cc1cccc(Nc2nc(NCc3ccco3)c3ccccc3n2)c1 | 98.2* | -0.6 | . | -34.7
CS(=O)(=O)N(CC(O)Cn1c2ccccc2c2ccccc21)c1ccccc1 (centres undefined) | 13.4 | -1.4 | . | 42.0*
O=C1/C(=C/c2cccnc2)Sc2ccccc21 | 3.5 | -0.8 | -4.49* | 0.1
COc1ccc(-c2nsc3c(N4CCCCC4C)ncnc23)cc1 (centres undefined) | 74.6* | 0.4 | -0.753 | 9.1
Cc1cc(Nc2cccc(Cl)c2)nc(NCc2ccccc2)n1 | 97.2* | -0.6 | 0.668 | 2.2
Cc1ccsc1-c1nc(-c2ccccc2)c(-c2ccccc2)[nH]1 | 6.6 | 0.2 | . | -5.6
COc1cccc(Nc2nc(NCCO)c3ccccc3n2)c1 | 60.4* | -1.6 | -0.679 | 17.2
c1ccc2c(c1)sc1nnnn12 | 66.2* | 0.8 | . | 5.9
O=C(Nc1cccc(S(=O)(=O)NC2=NCCC2)c1)c1cc(-c2ccco2)nc2ccccc12 | . | 3.2* | . | .
CCOC(=O)C1=C(c2ccccc2)N(C)C(=O)NC1c1ccc(OC(F)F)c(OC)c1 (centres undefined) | 23.4 | -1.4 | -4.56* | -5.2
C=CCOC(=O)/C=C/C(=O)NC(N)=O | . | 0.6 | -2.08 | .
COc1ccc(NC(=O)C2C3CC/C=C\CCC32)cc1 (centres undefined) | . | 1.0 | . | .
CCCCN1C(=O)c2ccc(C(=O)NC3=NCCS3)cc2C1=O | -28.1 | -0.2 | . | 0.2
SMILES | WT yeast gro inh | PERK inh | ROMK mod | Arbovirus anti
CCC(=O)Nc1cc(=O)[nH]c2nc(-c3ccc(Cl)cc3)nn12 | . | 1.0 | -0.271 | .
Cc1ccccc1Nc1nc(NCc2ccco2)c2ccccc2n1 | 79.2* | 0.9 | -0.158 | -25.0
COCCNC(=S)NN=C1CCCCCC1 | 10.9 | 0.5 | 0.763 | 2.0
Cc1cc(C)n(C(=O)/C(C#N)=N/Nc2cc(Cl)cc(Cl)c2)n1 | 85.1* | -0.4 | -1.52 | -29.8
S=C(NCCc1ccccc1)N/N=C/C1CCCCC1 | 72.0* | 0.8 | -1.21 | -1.4
O=C1c2ccccc2-n2c1nc1ccccc1c2=O | 66.0* | 1.1 | -0.206 | -26.6
COc1cc(C(=O)Nc2ccc3c(c2)Cc2cc(NC(=O)c4cc(OC)c(OC)c(OC)c4)ccc2-3)cc(OC)c1OC | -10.3 | -0.7 | . | -35.2
O=c1c2ccccc2nc(-c2ccc([N+](=O)[O-])cc2)n1O | 17.5 | 1.0 | 0.496 | 6.1
Cn1nnc(NC(=O)COc2ccc(C3CCCCC3)cc2)n1 | -2.9 | 1.5 | . | 14.4
Cn1c(/N=C/c2cc(Cl)ccc2O)nc2ccccc21 | 7.4 | -0.2 | . | -1.2
